An excerpt weighted towards active compounds, which were near 8% of everything screened.
HCMV inh: inhibitors of human cytomegalovirus; HFF cells, HCMV-luciferase reporter, 72 h; hits give low values; 4.5% of 410,000 active; activity change, negative = inhibition, % at 57.5 µM; in the data active means activity change below about -60%; inconclusive means no clear call, values can overlap the other calls; inactive means above about -39%; further: on the % scale 0 is the no-effect control and ±100 the full control effect
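Two compound doses tested in HFFs infected with HCMV-luciferase, MOI 1 PFU/cell, 72 h at 37C. Lysate luminescence read with OneGlo; data normalized against buffer-only and 10uM Salinomycin inhibitor controls.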
SARS PLpro yeast: SARS-CoV PLP inhibition in yeast. Potency, µM (doses to about 32.9 µM), for inactives: at the highest dose activity, positive = growth rescue, most hits filed as activators. 0.19% of 330,000 active. S. cerevisiae expressing SARS-CoV PLpro, growth rescue; calls by dose curve; further: potency means the concentration at half of the fitted maximal effect; 0% is about no effect; nearly all actives have a fitted effect of over 55% in size
LASV entry inh: inhibitors of Lassa virus binding or cell entry; Lassa virus pseudotype entry inhibition, cell reporter; Potency, µM (top dose mostly 37.9 µM), for the others: at the highest dose activity change, negative = inhibition, usual class: inhibitors; 1.2% of 300,000 active; calls by dose curve; tested in HEK293 cells; further: potency means the concentration at half of the fitted maximal effect; on the % scale 0 is the no-effect control and ±100 the full control effect; nearly all actives have a fitted effect of over 50% in size
FMDV inh: foot and mouth disease virus antiviral activity. FMDV antiviral cell-based qHTS. Potency, µM (titrated, usually from 57.9 µM), for the others: top-dose activity change, negative = inhibition, hits mostly inhibitors. 1.2% of 410,000 active. AID 1159524; calls by dose curve; tested in HEK293T cells; further: read-out not given here; potency means the concentration at half of the fitted maximal effect; on the % scale 0 is the no-effect control and ±100 the full control effect; nearly all actives have a fitted effect of over 45% in size
Marburg entry inh: Marburg virus entry inhibition. Marburg virus pseudotyped entry inhibition, cell reporter. Potency, µM (series often up to 37.8 µM), without a hit: at the top dose activity change, negative = inhibition, most hits filed as inhibitors. 1.8% of 300,000 active. AID 540276; calls by dose curve; tested in HEK293 cells; further: potency means the concentration at half of the fitted maximal effect; on the % scale 0 is the no-effect control and ±100 the full control effect
HCV inh: blocks hepatitis C virus; 3.4% of 340,000 active; Potency, µM (doses to about 41.8 µM), inactives show at the highest dose activity change, negative = inhibition, hits mostly inhibitors; AID 651820; Huh7.5.1 HCVcc-Cre infection, luciferase reporter, 44 h; active means well fitted inhibition curve with a large enough effect; inconclusive means small, poorly fitted or top-dose-only effect, or another doubt; inactive means no such curve, though single readings can be large or run the other way; further: potency means the concentration at half of the fitted maximal effect; on the % scale 0 is the no-effect control and ±100 the full control effect
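Whole-lifecycle infectious HCVcc-Cre system; cells 1,000/well, compound then virus (~0.5 moi) added 4 h after plating, 44 h culture. Luciferase read 15 sec following 15 min substrate incubation, room temp.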
* = called active by the depositor; u = inconclusive; x = no result shown; + = active, no number; ! = not active in a repeat; [ ] = remark or other dose.

SMILES	HCMV inh	SARS PLpro yeast	LASV entry inh	FMDV inh	Marburg entry inh	HCV inh
O=C(Cc1ccccc1)Nc1ccc(SC(F)F)cc1	94.9	-38.9%	-3.0%	47.9%	17.4%	u
COc1ccc(Sc2ccc(/C=C3\C(=O)NN(c4ccccc4)C3=O)o2)cc1	-13.8	-0.1%	0.5%	39.8µM*	u	-1.3%
Cc1nn2cc(-c3ccc(-c4ccccc4)cc3)nc2s1	8.3	6.6%	11.2µM*	-20.3%	u	-13.3%
CN(CCO)C(=O)c1cn(C2CCCN(Cc3cc4ccccc4s3)C2)nn1 (stereo unspecified)	x	x	x	-22.7%	x	x
NS(=O)(=O)c1ccc(NC(=O)c2ccc3c(c2)CCN3S(=O)(=O)c2ccccc2)cc1	u	-9.7%	-15.1%[46.1 µM]	-29.7%	-2.7%[46.1 µM]	31.6µM*
Cc1cccc(N2CCN(C(=O)c3cc4ccc5cccnc5c4[nH]3)CC2C)c1 (stereo unspecified)	-107.8*	x	14.3%[46.1 µM]	-20.8%	x	x
O=C(COC(=O)CCC(=O)c1cccs1)NC1CC1	-37.7	3.4%	10.0%	9.9%	7.8%	27.6%
CC(=O)c1cccc(NC(=O)c2ccc([N+](=O)[O-])o2)c1	-86.5*	x	u	1.7%	u	u
Cc1c(C(=O)Nc2ccc(F)cc2)nnn1-c1cccc(C(F)(F)F)c1	-87.8*	-4.7%	u	-16.4%	-0.6%[46.1 µM]	u
Cc1ccc([S+](=O)([O-])N(c2ccccc2)[S+](=O)([O-])C(F)(F)F)cc1	x	x	x	x	15.9%[14.2 µM]	x
COc1ccc2oc(=O)c(C(=O)N3CCN(c4ccc(C)cc4)CC3)cc2c1	-17.8	x	-2.8%[46.1 µM]	-7.3%	-2.3%[46.1 µM]	x
Cc1ccc2ncc(C(=O)c3ccc(C)c(C)c3)c(S(=O)(=O)c3ccc(F)cc3)c2c1	-73.7*	x	x	-15.9%	u	x
Cc1ccccc1OCC(O)CN (stereo unspecified)	-21.0	0.2%	4.7%	8.8%	19.5%	18.3%
Cc1nn(CC(=O)Nc2ccc3nc4n(c(=O)c3c2)CCCC4)c(C)c1[N+](=O)[O-]	-21.2	-0.3%	x	-17.6%	x	-10.9%
Cc1noc(C)c1S(=O)(=O)N1CCCC(C(=O)Nc2ccc(Cl)cn2)C1 (stereo unspecified)	-29.4	3.4%	u	31.6µM*	u	u
O=[N+]([O-])c1ccc(S(=O)(=O)Nc2ccncc2)cc1	-25.7	-0.8%	2.3%	-14.8%	5.0%	-8.0%
Cc1cnc(C)c(-c2cc(F)cc3c2OC(CNC(=O)CN2CCCC2)C3)n1 (stereo unspecified)	x	x	x	-1.3%	x	x
COCc1c(C#N)c(NCCc2ccccc2)nc(C)c1[N+](=O)[O-]	75.2	u	0.8%	-17.5%	-10.7%	-9.1%
CCC(C)Sc1ccc([C@@H]2[C@@H]3C(=O)N(CC)C(=O)[C@@H]3[C@]3(C(=O)OC)CCCCN23)cc1OC (stereo partly specified)	13.6	-7.1%	x	-24.4%	x	11.2µM*
COC(=O)c1c(SC)nc2ccccc2c1OCc1ccc(C)cc1	-16.5	x	29.3%[46.1 µM]	0.6%	x	x
CCN1CCN(c2ccc([N+](=O)[O-])c(Sc3nc4ccccc4[nH]3)c2)CC1	-31.8	-2.1%	-3.9%	-14.4%	u	22.4µM*
COC(=O)c1ccc(N2C(=O)C[C@H](N3CCN(C(=O)c4ccco4)CC3)C2=O)cc1	x	x	x	x	21.5%	x
CCCc1ccc(C(=O)NNc2cccc(C)c2)cc1	21.5	-2.6%	u	27.0%	3.98µM*	-25.6%
O=C(COc1ccc(Br)cc1CNC1CCCCC1)NCCc1ccccc1	-11.5	1.0%	u	-21.8%	11.2µM*	u
COc1ccc(OCC(=O)Nc2ccc(N3CCOCC3)c(Cl)c2)cc1	-18.4	-7.5%	-9.3%	u	-1.9%	10µM*
SMILES	HCMV inh	SARS PLpro yeast	LASV entry inh	FMDV inh	Marburg entry inh	HCV inh
Cc1ccc(-c2nc3ncccc3o2)cc1NC(=O)c1ccccc1Br	u	x	-4.2%[46.1 µM]	8.6%	x	x
COc1ccc(OC)c(C(=O)c2ccc(C(=O)Nc3ccc4ccccc4c3)cc2)c1	u	-1.5%	10µM*	-11.7%	u	u
COc1cc(O)c2c(c1)C(=O)c1cc(C)cc(O)c1C2=O	x	x	x	1.1%	x	x
CC(=O)Nc1cccc(Oc2nc(-c3ccccn3)nc3ccccc23)c1	-61.2*	3.2%	2.7%	u	u	u
CCOc1ccc(-c2nc(N)ncc2Oc2cccc(OC)c2)c(O)c1	-10.7	-0.5%	u	u	u	12.6µM*
Cc1c(C(=O)Nc2ccc(S(=O)(=O)N(C)C3CCN(C)CC3)cc2)oc2c(Cl)cccc12	-35.2	x	u	-29.2%	u	2µM*
Cc1nnc(SCC(=O)NC2CCCCC2)n1-c1ccccc1	-37.4	x	x	-9.4%	x	x
CC1CCN(c2ccc3c(c2)S(=O)(=O)c2cccc(C(=O)NC[C@@H]4CCCO4)c2C3=O)CC1	-94.1*	11.4%	x	16.6%	x	u
O=C(NCCO)C(=O)Nc1cc2c3c(c1)CC(=O)N3CCC2	+	3.5%	x	-12.7%	x	8.6%
COc1cc2c(C#N)c(N3CCN(C)CC3)nc(N)c2c(N)n1	14.1	0.2%	x	x	-0.8%	u
Cc1cc(N2CCN(C(=O)c3ccco3)CC2)n2nc(C)c(-c3ccccc3)c2n1	-21.9	-3.4%	-7.7%	u	-18.6%	3.55µM*!
CCCCCc1ccc(-c2ccc(/C=C/C(=O)O)cc2)nc1	u	2.3%	u	u	u	15.9%
OC(CC#CCN1CCCCCC1)(c1ccccc1)C1CCCC1 (stereo unspecified)	-34.0	2.0%	x	-21.8%	x	-16.8%
COc1ccc2c(C(=O)c3ccc(C)cc3)n(CCCC(N)=O)[n+]([O-])c2c1	7.4	1.4%	x	17.9%	x	5.6%
O=C(NCCc1ccccc1)c1nc2nc(-c3cccs3)cc(C(F)(F)F)n2n1	64.9	11.5%	-4.2%	18.1%	u	10µM*
O=C(c1cccc(C(F)(F)F)c1)C1CCCN(C(=O)c2cc(C3CC3)[nH]n2)C1 (stereo unspecified)	-67.5*	-1.0%	x	-29.1%	x	u
CN(C)c1ccc(NC(=O)Nc2ccc3c(c2)c(=O)n(C)n3Cc2ccc(Cl)cc2)cc1	-88.1*	x	x	-22.6%	x	x
COc1ccc(CC(N)c2csc(NC(=O)C(c3ccccc3)c3ccccc3)n2)cc1 (stereo unspecified)	-64.8*	x	x	-27.2%	x	x
Cc1nc(SCC(=O)NCc2ccco2)c2c(C)c(C)sc2n1	-35.3	-5.5%	u	-2.0%	14.6µM*	u
COc1ccc(OC)c(S(=O)(=O)Nc2ccc(F)cc2)c1	3.9	4.0%	u	125.3%	-15.4%	-5.0%
CC(C)c1ccc(CN2CCN(C(=O)CCl)CC2)cc1	-68.8*	0.8%	u	17.8µM*	u	11.2µM*
O=C(CSc1nc(-c2ccccc2)cc(C(F)(F)F)n1)c1cccc([N+](=O)[O-])c1	-26.8	-1.6%	8.3%	u	-0.8%	u
COc1c(Cl)ccc(Cl)c1C(=O)O	x	x	x	7.4%	x	x
CCOC(=O)Cc1csc(N/N=C/c2ccc(Cl)cc2)n1	-23.3	-0.5%	-8.8%	-29.0%	u	-11.8%
CCOC(=O)c1c(NC(=O)Cc2coc3cc(C)cc(C)c23)sc2c1CCC2	0.1	x	21.5%[46.1 µM]	-7.2%	26.3%[46.1 µM]	x

Screening data: PubChem, National Center for Advancing Translational Sciences (NCATS)
